{"source": "PubChem BioAssay (NCI)", "note": "The panel holds about 83,000 compounds, 20% with a hit somewhere; the sample as a whole holds those more often.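 The test compound was applied at a single concentration to cells in 96-well plates for 48 hours, and percent growth was recorded.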 Unmarked numbers belong to inactive results. How the source made its calls: active means growth percent below 10; inactive means the rest.", "data": [{"system": "DU-145 prostate", "experiment": "NCI-60 one-dose screen, 48 h (100 = growth as untreated, 0 = no growth, -100 = all killed)", "conditions": "10 µM unless noted", "units": {"growth": "%"}, "values": [{"compound": "CCOc1cccc(/C(N)=N/C(N)=N/c2nc3ccccc3s2)c1", "growth": 83.4}, {"compound": "O=C(CCl)Nc1ccc(NC(=O)c2cc(Cl)ccc2O)c(Cl)c1", "growth": 95.2}, {"compound": "Clc1ccc(CSc2nnc(-c3ccc(Cl)cc3)n2-c2ccccc2)cc1", "growth": 95.8}, {"compound": "CC(C)(C)OC(=O)NCc1ccc(CNc2c([N+](=O)[O-])cnc3ccccc23)cc1", "growth": 77.4}, {"compound": "NS(=O)(=O)c1ccc(Nc2nc(N/N=C/c3ccc4c(c3)OCO4)nc(Nc3ccccc3)n2)cc1", "growth": 41}, {"compound": "Cc1cc(=O)oc2cc(OCCCOc3ccc(/C=C/C(=O)Nc4ccc(Br)cc4)cc3)ccc12", "growth": 67.1}, {"compound": "CNC(=O)c1cc(N2CCc3cc(NC(=O)Nc4ccc(N5CCOCC5)c(C(F)(F)F)c4)ccc32)ccn1", "growth": 27.2}]}]}
